# Screening data: PubChem BioAssay, several laboratories
# Sampled rows, rich in hits. Any-hit rate of the full collection: about 0.9%.
# E coli growth-1: E. coli growth inhibition, primary screen, OD600 | Escherichia coli growth, 23 h; stronger effect = lower value | OD600 absorbance (test concentration not listed) | 0.21% of 330,000 active | AID 1053175, 2014;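 active = OD600 absorbance below the run mean of sample wells minus 3.6 SD, in any replicate, cut at about 0.56 in these data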
# Calb FLC: C. albicans growth inhibition with fluconazole, primary screen, CaCi-2 strain, Alamar Blue fluorescence; 0.57% of 300,000 active; AID 1979, 2009; C. albicans CaCi-2 (fluconazole-resistant clinical isolate) + fluconazole, 48 h; growth inhibition, % (no concentration beside the values);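 active = growth inhibition above about 58% in most replicates, limit read from the data, passing the limit was not always enough; inconclusive = exactly half the replicates above a set limit; inactive = most replicates below a set limit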;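 also: all wells also contain fluconazole at 8 µg/ml as a sub-toxic cotreatment; 0% = median of DMSO wells and 100% = median of geldanamycin control wells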
# phage Ecoli inh: growth loss of phage-infected E. coli, primary screen, RecBCD inhibitor project, absorbance, with phage, HTS. inhibition, % at 11.9 µM. 0.26% of 360,000 active. AID 651602, 2012; in the data active = inhibition above about 11%
# AddAB inh: growth inhibition of E. coli expressing H. pylori AddAB, primary screen, AddAB inhibitor project, absorbance; inhibition, % at 11.9 µM; AID 435030, 2010; 0.29% of 330,000 active; in the data active = inhibition above about 12%;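 also: 0% = vehicle wells of infected cells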
# Tat transport: E. coli Tat export inhibitors, primary screen, MC4100, TorA-mCherry reporter, fluorescence, single point; inhibition, % at 10 µM; 0.036% of 340,000 active; AID 488895, 2010;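 active = mean replicate inhibition at least 50% and at least half of replicates individually reaching 50%; inconclusive = only one of the two criteria met; inactive = neither criterion met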;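 also: exported cargo escapes ClpAP degradation while cytoplasmic cargo is degraded and loses fluorescence; 0% = median of neutral control wells and 100% = median of NaSCN control wells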
# E coli growth-2: E. coli V3065 growth inhibition, primary screen, counter-screen for AddAB inhibitor project, absorbance, OD600 | 18 h | inhibition, % at 11.9 µM | 0.27% of 330,000 active | AID 449728, 2010;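 active = inhibition above the campaign's mean inhibition across all tested compounds plus 3 SD, cut at about 9.9% in these data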;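 also: uninfected addAB+ strain grown without phage in ampicillin broth; 0% = DMSO wells and 100% = ciprofloxacin 0.95 µg/ml wells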
# AddAB conf: growth loss of phage-infected E. coli expressing H. pylori AddAB, confirmation, AddAB inhibitor project, absorbance, E. coli V3065, T4 phage, triplicate. shares compounds with AddAB inh. OD; T4 phage with gene 2 nonsense mutations. inhibition, % at 11.9 µM. 64% of 880 active;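 active = mean inhibition above a set limit taken from the earlier primary screen, cut at about 13% in these data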;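 also: higher means less bacterial growth since AddAB block lets phage replicate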
# RecBCD counter: growth loss of RecBCD+ E. coli with mutant T4 phage, counter-screen for AddAB inhibitor project, absorbance, V66 E. coli | OD growth | shares compounds with AddAB inh | 73% of 880 active | inhibition, % at 11.9 µM;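 active = mean inhibition above the mean of solvent-only control wells plus 3 SD, cut at about 4% in these data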;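 also: optical density read after an 18 h incubation at 37 °C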
# Bact viability: bacterial viability inhibition counter-screen, confirmation, counter-screen for AddAB inhibitor project, absorbance; shares compounds with AddAB inh; absorbance (AddAB counterscreen); inhibition, % at 11.9 µM; 35% of 880 active; in the data active = inhibition above about 25%
# RecBCD conf: growth loss of phage-infected RecBCD+ E. coli, confirmation, RecBCD inhibitor project, absorbance, E. coli V66, T4 gene 2 phage; 45% of 890 active; shares compounds with phage Ecoli inh; AID 651982, 2013; E. coli V66 + T4 2- phage, growth OD; inhibition, % at 11.9 µM;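 active = mean inhibition over triplicates exceeding the hit threshold derived in the original primary screen, cut at about 11% in these data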
# Ecoli viability: E. coli viability inhibition, counter-screen for RecBCD inhibitor project, absorbance, high throughput | shares compounds with phage Ecoli inh | absorbance (OD) growth | inhibition, % at 11.9 µM | 29% of 890 active | AID 651983, 2013; in the data active = inhibition above about 20%;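 also: E. coli strain V66 grown with compound alone and no phage infection; 0% = bacteria with DMSO vehicle only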
# AddAB phage OD: growth loss of phage-infected AddAB-carrying E. coli, confirmation, counter-screen for RecBCD inhibitor project, absorbance, E. coli V3065, T4 phage; shares compounds with phage Ecoli inh; E. coli expressing H. pylori AddAB + T4 phage, OD growth; gene 2 mutant T4, recBCD-deleted host; inhibition, % at 11.9 µM; 45% of 890 active; AID 651984, 2013;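 active = mean inhibition above the solvent-only control wells' mean plus 3 SD, cut at about 22% in these data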;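 also: higher means less bacterial growth from phage killing when AddAB is blocked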
# Numbers without * were called inactive; u = inconclusive; x = no result shown.
SMILES,E coli growth-1,Calb FLC,phage Ecoli inh,AddAB inh,Tat transport,E coli growth-2,AddAB conf,RecBCD counter,Bact viability,RecBCD conf,Ecoli viability,AddAB phage OD
CCOC(=O)C1CN(c2cc3c(cc2F)c(=O)c(C(=O)O)cn3CC)OC1C(=O)OCC (stereo not drawn),0.66,-2,4,3,0,-1,x,x,x,x,x,x
COc1ccccc1OCC(=O)N/N=C/C=C/c1ccc([N+](=O)[O-])o1,x,94*,12*,83*,20,54*,101*,24*,94*,18*,23*,99*
Oc1c(N=NC(=S)Nc2ccccc2F)c2ccccc2n1Cc1cccc(Cl)c1,0.67,10,3,4,-4,-1,x,x,x,x,x,x
CC(=O)N1CCN(c2cc3c(cc2F)c(=O)c(C(=O)O)cn3C2CC2)CC1,0.067*,-2,96*,102*,62*,101*,99*,99*,99*,101*,102*,102*
CN1CCN(c2c(F)cc3c(=O)c(C(=O)O)cn4c3c2OCN4C)CC1,0.07*,-2,99*,99*,138*,99*,101*,100*,101*,102*,102*,103*
CCCCC(=O)NC(c1ccc(N(C)C)cc1)c1ccc2cccnc2c1O (stereo not drawn),x,94*,23*,25*,20,35*,30*,23*,21,13*,15,14
CCN(CC)c1ccc([N+](=O)[O-])cc1C=NNC(=O)CC#N,0.66,x,x,x,x,x,x,x,x,x,x,x
O=C(NNC(=O)c1cc2ccccc2cc1O)Nc1ccc(Br)cc1,0.69,6,15*,15*,2,11*,14*,17*,14,7,7,9
O=S(=O)(Nc1ncccn1)c1ccccc1,0.64,-1,3,0,-6,-1,x,x,x,x,x,x
COc1ccc(C=NNC(=O)c2cccc(Br)c2)cc1CN1CCOCC1,0.66,x,x,x,x,x,x,x,x,x,x,x
COc1ccc(C(=O)NC(=S)NNC(=O)c2ccccc2O)cc1,0.7,36,12*,15*,-1,18*,19*,23*,23,12*,16,22*
Oc1ccccc1N=Nc1nc(-c2ccccc2)c(-c2ccccc2)[nH]1,x,1,20*,28*,-4,22*,21*,16*,18,11,15,19
COc1cccc(/C=C2/SC(=S)N(CC(=O)NNC(=O)c3ccccc3O)C2=O)c1,0.65,-24,14*,13*,9,7,17*,14*,16,11*,15,17
O=C(Cc1ccc([N+](=O)[O-])cc1)N/N=C/c1ccc([N+](=O)[O-])o1,x,6,13*,21*,-24,14*,75*,7.1*,17,5,6,67*
O=C(CNc1cccc([N+](=O)[O-])c1)N/N=C/c1ccc([N+](=O)[O-])o1,x,-2,18*,82*,2,33*,102*,16*,60*,14*,12,66*
S=c1[nH]nc(C2CCCCC2)n1/N=C/c1ccc(Br)cc1,x,6,4,2,5,0,x,x,x,x,x,x
CCc1ccc(C(C)=NNc2ccc([N+](=O)[O-])cc2)cc1,0.69,x,x,x,x,x,x,x,x,x,x,x
C/C(N=Nc1nc2ccccc2s1)=N\Nc1ccccc1O,x,-6,33*,15*,-6,11*,32*,34*,31*,24*,27*,39*
O=C(N/N=C/c1ccc(O)cc1O)c1ccc(CN2C(=O)c3cccc4cccc2c34)cc1,x,108*,22*,14*,3,25*,16*,20*,10,9,11,16
CCCCC(=O)NC(c1ccc(N(CC)CC)cc1)c1ccc2cccnc2c1O (stereo not drawn),x,121*,19*,20*,1,17*,24*,17*,19,12*,14,19
O=C(CCNC(=O)c1ccccc1Cl)NN=Cc1ccc(O)cc1,0.69,x,x,x,x,x,x,x,x,x,x,x
O=C(/C=C/c1cccs1)NC(=S)NNC(=O)c1ccccc1O,0.6,118*,21*,26*,0,22*,19*,22*,20,11,17,23*
CCCOc1ccc(C(=O)NC(=S)N2CCN(c3cc4c(cc3F)c(=O)c(C(=O)O)cn4CC)CC2)cc1,0.084*,-10,98*,99*,62*,97*,103*,101*,105*,103*,103*,101*
O=C(O)[C@]1(S(=O)(=O)c2ccccc2)CC2ON=C(c3cccc(Br)c3)C2C1 (stereo partly drawn),0.71,x,x,x,x,x,x,x,x,x,x,x
CCSc1nsc(NC(=O)Nc2cccc(F)c2)n1,x,-7,15*,19*,-9,25*,13*,16*,16,16*,19,22*
SMILES,E coli growth-1,Calb FLC,phage Ecoli inh,AddAB inh,Tat transport,E coli growth-2,AddAB conf,RecBCD counter,Bact viability,RecBCD conf,Ecoli viability,AddAB phage OD
C[C@H]1O[C@@H](n2cc(F)c(=O)[nH]c2=O)[C@H](O)[C@@H]1O,x,-4,32*,36*,6,42*,41*,25*,38*,47*,31*,53*
COc1ccc(Br)cc1C=NNC(=O)c1cc(Br)ccc1O,0.62,x,x,x,x,x,x,x,x,x,x,x
CCN1/C(=C/c2ccc3cc(C)ccc3[n+]2CC)Sc2ccccc21,0.22*,x,14*,25*,4,28*,46*,14*,30*,6,4,16
S=C(NCc1ccccc1)Nc1cccc(Cl)c1,0.57,-2,7,4,-1,2,x,x,x,x,x,x
Cc1ccc(C(=O)N/C(=C\c2ccc(-c3cccc([N+](=O)[O-])c3)o2)C(=O)NCCCN(C)C)cc1,0.72,1,0,-2,-3,-1,x,x,x,x,x,x
C[n+]1ccc(/C=C/c2c[nH]c3ccc(F)cc23)cc1,0.64,42,2,x,-4,x,x,x,x,x,x,x
